According to PubChem BioAssay AID1063 (University of Pittsburgh Molecular Library Screening Center, 2008):
Out of some 200,000 compounds screened, about 18,000 (9%) were called active. Rule as the data show it: active = inhibition above about 50%; inactive = the rest. Many of the other results were omitted from the sample, so actives are more common in it than they were.

Assay: antileishmanial activity against promastigotes – primary screen (AID 1063);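 also: promastigotes grown with compound for 44 hours at 28 °C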
Settings: Leishmania major promastigotes, resazurin fluorescence viability; at 10 µM; stronger effect = higher value

Structure (SMILES) | inhibition
Cn1c(=O)c2c(nc(N3CCCCCC3)n2CC(=O)c2ccc(Br)cc2)n(C)c1=O | -0.4% (inactive)
O=C(NCc1cccnc1)c1cccc(-c2cc3ccccc3oc2=O)c1 | 3.42% (inactive)
CN(C)S(=O)(=O)Oc1ccccc1C(=O)Nc1ccccc1Cl | 3.48% (inactive)
S=C(NN=C1CCN(Cc2ccccc2)CC1)NC1CCCCC1 | -4.71% (inactive)
CCOC(=O)N1CCN(C(=O)CSc2ccc(Cl)cc2)CC1 | -6.22% (inactive)
O=C(CCCO)N/N=C/c1cc(Br)ccc1O | 12.7% (inactive)
CCOc1ccc(NC(=S)N2CCCCCC2)cc1 | 3.65% (inactive)
CN1CCN(CC(=O)C23CC4CC(CC(C4)C2)C3)CC1 | 88.5% (active)
COc1cc(OC)nc(S(C)(=O)=O)n1 | -0.01% (inactive)
C(=N\N1CCN(c2ccccn2)CC1)/C1=C(N2CCOCC2)C(=C/c2ccccc2)/CC1 | 15.2% (inactive)
Cc1cccc(C(=O)OC(C)CN2CCN(C)CC2)c1 (stereo unspecified) | 3.94% (inactive)
CCC(=O)N(Cc1cc2ccccc2[nH]c1=O)c1ccc(OC)cc1 | 11.3% (inactive)
CNC(=O)NC(=O)CSc1nnc(-c2ccc(F)cc2)n1CC1CCCO1 (stereo unspecified) | -2.36% (inactive)
Cc1ccc(-c2nn(-c3ccccc3)cc2CN(Cc2ccccc2)C(=O)CCC(=O)O)o1 | -2.65% (inactive)
Cc1ccc(C(=O)NN(CCC#N)C2=NS(=O)(=O)c3ccccc32)cc1 | -9.19% (inactive)
COc1ccc(-c2nnc3ccc(SCc4ccccc4)nn23)cc1 | -3.51% (inactive)
O=C(c1ccc2c(c1)C(=O)N(c1ccc(Cl)cc1)C2=O)N1CCN(c2ccccn2)CC1 | -5.18% (inactive)
O=C(CN1C(=O)NC2(CCCCCC2)C1=O)NC1CC1 | -1.36% (inactive)
CCc1ccc(Nc2nnc(SCC(=O)c3ccc4c(c3)NC(=O)CO4)s2)cc1 | -5.5% (inactive)
O=S(=O)(NCCc1ccc(F)cc1)c1cccc2cccnc12 | -0.53% (inactive)
CCN1CCCC1CNc1ncnc2c1[nH]c1ccc(F)cc12 (stereo unspecified) | 78.6% (active)

Structure (SMILES) | inhibition
O=[N+]([O-])c1ccc2oc(-c3cccc(O)c3)nc2c1 | -1.6% (inactive)
Cc1cccc(-n2c(N)c(C(=O)N3CCN(C)CC3)sc2=S)c1 | 9.91% (inactive)
Cc1nn(Cc2ccccc2)c(C)c1C(=O)NCCN1C(=O)S/C(=C\c2ccc(F)cc2)C1=O | -6.47% (inactive)
COc1cccc(NC(=O)Cn2c3ccccc3c3nc4n(c(=O)c32)CCS4)c1 | 1.79% (inactive)
COc1ccccc1CSc1nc2ccccc2[nH]1 | -3.47% (inactive)
CC(C)(C)c1ccc(C(=O)NCc2nnc(SCC(=O)N3CCCc4ccccc43)n2-c2ccccc2)cc1 | -4.1% (inactive)
O=C(N/N=C/c1ccc([N+](=O)[O-])o1)c1cn(-c2ccccc2)nc1-c1ccc(F)cc1 | 63.2% (active)
CCN(CC)S(=O)(=O)c1ccc(Cl)c(NC(=O)c2ccncc2)c1 | 19.7% (inactive)
COC(=O)c1ccccc1NC(=O)c1ccccc1NS(C)(=O)=O | -0.37% (inactive)
COc1ccc(Cl)cc1C(=O)NNC(=S)NC(=O)/C=C/c1ccco1 | 18.7% (inactive)
Clc1ccc(-n2nnnc2-c2cnc(-c3ccccn3)nc2-c2cccs2)cc1 | 61.2% (active)
Cc1ccc(N/N=C2\COC(C)(C)CC2=O)cc1 | 0.62% (inactive)
Cc1ccc(CN(Cc2cccnc2)C(=S)Nc2cccc(Cl)c2C)cc1 | 21.5% (inactive)
COC(=O)Cn1cc(/C=C/[N+](=O)[O-])c2ccccc21 | 27.7% (inactive)
COc1cc2c(C(=O)N3CCN(C)CC3)c(CSc3ccccc3)n(C)c2cc1Br | 50.6% (active)
COc1cc(NC(=O)COc2ccccc2Cl)ccc1NC(=O)C(C)C | 1.32% (inactive)
Cc1nnc(SCC(=O)N/N=C/c2cn(-c3ccccc3)nc2-c2ccc(F)cc2)n1-c1ccccc1 | -0.75% (inactive)
CCc1ccc(NC(=O)Nc2ccncc2)cc1 | 24.8% (inactive)
Cc1ccc(NC(=O)OCc2cncs2)cc1 | -5.83% (inactive)
CN(C)C(=O)N1CCNCC1 | -4.41% (inactive)
Cc1nc(S(=O)(=O)c2ccc(Br)cc2)nc2c1CCC2 | -6.99% (inactive)

Structure (SMILES) | inhibition
Cc1ccc(NC(=O)CSc2nnc(CNC(=O)c3ccccc3F)o2)cc1 | -3.87% (inactive)
O=C(O)c1cccc(NC(=S)N/N=C/c2c[nH]c3ccccc23)c1 | -4.34% (inactive)
O=C(CCc1ccccc1)Nc1ccc(NC(=O)C2CCCCC2)nc1 | 6.33% (inactive)
Cc1cc(C(=O)Cn2cnc3cc([N+](=O)[O-])ccc3c2=O)c(C)n1CC1CCCO1 (stereo unspecified) | -3.96% (inactive)
O=C(Nc1ccc(N2C(=O)c3cccc4cccc(c34)C2=O)cc1)c1ccc(N2CCCCC2)c([N+](=O)[O-])c1 | 75% (active)
COc1ccc(C(=O)CSc2nnc(-c3ccco3)o2)cc1 | -1.52% (inactive)
COc1ccc(N2CCN(C(=O)CNS(=O)(=O)c3ccc(C)c(C)c3)CC2)cc1 | 6.23% (inactive)
COC(=O)c1ccc(/C=N/N2C(C)CCCC2C)cc1 (stereo unspecified) | 1.84% (inactive)
CCN(CC)CCNCc1ccc(OCc2ccc(Cl)nc2)c(OC)c1 | -3.17% (inactive)
COc1ccccc1C(=O)CSc1cccc[n+]1[O-] | -7.87% (inactive)
COC(=O)c1cccc([N+](=O)[O-])c1CS(=O)(=O)c1ccc(C)cc1 | -1.5% (inactive)
CC(C)OC(=O)CN1C(=O)c2ccccc2C1=O | 14.7% (inactive)
COc1ccc(OCc2n[nH]c(=S)n2N)cc1 | -7.89% (inactive)
Cc1nn(CC(=O)Nc2nc3ccccc3s2)c(C)c1[N+](=O)[O-] | 50.5% (active)
O=C(NC(Cc1c[nH]c2ccccc12)C(=O)N/N=C/c1ccc(Br)cc1)c1cccs1 (stereo unspecified) | 65.6% (active)
COc1cc(N/C=C2\CC(=O)NC(C)=C2C#N)cc(OC)c1OC | -6.28% (inactive)
Cc1ccc(C(=O)/C=C/c2c(C)nn(-c3ccccc3)c2Cl)cc1 | 73.7% (active)
COc1ccc(NC(C)=O)cc1NC(=O)CN1CCN(C2c3ccccc3-c3ccccc32)CC1 | 84% (active)
Cc1cccc(C)c1NC(=O)C(c1ccccc1)N1CC(=O)Nc2ccccc21 (stereo unspecified) | 57.2% (active)
